From PubChem BioAssay
This is a sample that favours compounds with a hit; in the whole collection about 21% have one here.
CHX counter: counter-screen hit for Shiga toxin inhibitors, cycloheximide; AID 2314; max response, %; hit rate 12% among 300,000; cell reporter, cycloheximide protein synthesis inhibition counterscreen; in the data active = max response mostly above about 13%, no sharp cut-off; inactive = mostly below about 14%; also: read at 38.3 µM for the half of the compounds with a filed dose
Pf growth 48h: inhibits P. falciparum growth in the first generation, 48 h. hit rate 5.9% among 310,000. Potency, µM (doses to about 28.7 µM), usual class: inhibitors. P. falciparum luciferase growth in erythrocytes, 48 h
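Firefly luciferase activity from engineered P. falciparum reports growth; inhibitors lower the luminescent signal. Cultures contained 2% hematocrit erythrocytes at 0.1% final parasitemia.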
Shiga toxin inh: inhibitors of Shiga toxin in Vero cells; Vero cells, Shiga toxin protein synthesis inhibition reporter; inhibition, % at 38.7 µM; hit rate 9.2% among 290,000; in the data active = inhibition mostly above about 28%, no sharp cut-off; inactive = mostly below about 43%
NS1 function inh: inhibitors of influenza NS1 protein function; Potency, µM (titrated, usually from 46.1 µM); hit rate 0.4% among 270,000; AID 2326; calls by dose curve; also: actives are rising curves; nearly all actives have a fitted effect of over 50% in size
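In this qHTS, NS1 from influenza A is expressed in budding yeast, where it slows growth. Cells are switched from glucose to 2% galactose medium (pH 6.0, -URA), treated with compound, and growth recovery is read at OD600.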
SARS PLpro yeast: SARS-CoV PLP inhibition in yeast; S. cerevisiae expressing SARS-CoV PLpro, growth rescue; Potency, µM (titrated, usually from 32.9 µM), actives largely listed as activators; hit rate 0.19% among 330,000; AID 485353; calls by dose curve; also: nearly all actives have a fitted effect of over 55% in size
Pf growth 96h: inhibits malaria parasite growth, 96 h | P. falciparum luciferase reporter growth, 96 h | Potency, µM (highest dose often 28.7 µM), actives largely listed as inhibitors | hit rate 6.9% among 320,000 | AID 504834
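Erythrocytes infected with luciferase-expressing P. falciparum were dispensed at 2% hematocrit and 0.05% parasitemia (final), then incubated with compounds 96 hours at 37 C in 5% CO2. Luminescence after detection reagent addition reported growth.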
Large screens that a line does not name were inactive. Unless noted, calls follow the shape of the dose curve; as a rule, active = well fitted inhibition curve with a large enough effect; inconclusive = small, poorly fitted or top-dose-only effect, or another doubt; inactive = no such curve, though single readings can be large or run the other way.

CN(C)Cc1c(O)ccc2c(=O)c(-c3ccc(Cl)cc3)coc12	CHX counter 14.2, SARS PLpro yeast inconclusive, Pf growth 96h inconclusive
COc1ccc(CNC2CCSc3ccccc32)cc1OC (stereo not given)	none
CC(C)(C)OC(=O)NC(Cc1ccccc1)C(=O)NC1COC2CC(n3ccc(=O)[nH]c3=O)OC12 (stereo not given)	none (no result: Pf growth 48h, NS1 function inh, SARS PLpro yeast, Pf growth 96h)
Cc1ccc2c(c1)nc(NCCCO)n2C	none (no result: Pf growth 96h)
C=CCSc1nc2nc(C)cc(C)n2n1	Pf growth 96h 0.329µM
CC(C)n1ncc2c(C(=O)N3CCN(c4ccc(F)cc4)CC3)cc(-c3ccccc3)nc21	Pf growth 48h 12µM, Pf growth 96h 12µM (no result: CHX counter, Shiga toxin inh, NS1 function inh)
Cc1onc(-c2ccccc2)c1C(=O)Nc1nncs1	none
CSCC[C@H](NC(=O)[C@H](CC(C)C)N(C)C(=O)[C@@H]1CCCN1C(=O)[C@H](Cc1ccccc1)NC(=O)[C@H](Cc1ccccc1)NC(=O)CCC(C)N)C(=O)O (stereo not given in full)	none (no result: Pf growth 48h, NS1 function inh, SARS PLpro yeast, Pf growth 96h)
COc1cccc(NC(=O)CN(C)C(=O)C(CCSC)NC(=O)c2ccco2)c1 (stereo not given)	none (no result: CHX counter, Shiga toxin inh, NS1 function inh)
O=C(Nc1ccc(NC(=O)c2cc([N+](=O)[O-])ccc2N2CCOCC2)cc1)c1cccs1	none (no result: NS1 function inh)
CCCNC(=O)C(Cc1ccc(Cl)cc1)NC(=O)c1ccc(-c2ccccc2)cc1 (stereo not given)	Pf growth 96h inconclusive (no result: CHX counter, Shiga toxin inh, NS1 function inh)
O=C(Cn1nc2n(c1=O)-c1ccccc1SC2)N/N=C/c1ccncc1	none
COc1ccc(C(=O)Oc2cccc(/C=N/NC(N)=S)c2)cc1	CHX counter 16, Shiga toxin inh 51
CCOC(=O)c1cnn(-c2nc(-c3cccc(F)c3)cs2)c1C(F)(F)F	none
O=C(COc1ccc([N+](=O)[O-])cc1)Nc1ccc(CN2CCOCC2)cc1	none
O=C(c1cc(-c2ccccn2)nc2c(Cl)cccc12)N1CCN(S(=O)(=O)c2ccccc2)CC1	Pf growth 48h 10µM, NS1 function inh inconclusive
O=C(Nc1ccc2c(c1)CCCN2C(=O)c1cccs1)c1c(F)cccc1Cl	none
COc1ccc(CCC(=O)NCCOc2ccc(Cl)cc2)cc1	CHX counter 32
CCCC(=O)O[C@]1(C(=O)CO)CC[C@H]2[C@@H]3CCC4=CC(=O)CC[C@]4(C)[C@H]3[C@@H](O)C[C@@]21C	none
O=C(c1ccc2c(c1)N(Cc1ccccc1)C(=O)CS2)N1CCOCC1	Pf growth 96h 13µM
CCCCN(C(=O)c1ccc(S(=O)(=O)N(C)C)cc1)c1nc2ccccc2s1	Pf growth 48h inconclusive, Pf growth 96h 1.9µM
O=C(CCSc1ccccc1)N1CCCC1	CHX counter 46, Shiga toxin inh 79
COc1ccc(/C=N/NC(=O)c2ccc(C)nc2)cc1O	none
CC(=O)c1ccc(NC(=O)CCn2c(=S)oc3ccccc32)cc1	Pf growth 96h inconclusive
C/C(N)=C(/C#N)C(=O)CSc1nn(-c2ccc(Cl)cc2)c(=S)s1	CHX counter 47.3, Pf growth 48h inconclusive, Shiga toxin inh 72.1, Pf growth 96h inconclusive (no result: NS1 function inh)
Cc1ccccn1	none (no result: CHX counter, Shiga toxin inh, NS1 function inh, SARS PLpro yeast)
O=C(NCc1ccco1)c1nc(-c2ccc(F)cc2)no1	Shiga toxin inh 41, Pf growth 96h inconclusive (no result: NS1 function inh)
Cc1ccc(-n2nnnc2SCC(=O)N2CCN(C(=O)c3ccco3)CC2)c(C)c1	SARS PLpro yeast inconclusive, Pf growth 96h 6.6µM
CC1CCN(Cc2c(O)ccc3c(=O)c(-c4nc5ccccc5s4)c(N)oc23)CC1	Pf growth 48h 0.262µM, Pf growth 96h inconclusive
CCOc1ccc(-c2c(C)n(-c3ccc(OCC)cc3)c3[n+]2CCCCC3)cc1	Pf growth 48h 0.415µM, Pf growth 96h inconclusive
Cc1cc(C(=O)CSc2nnc(N)s2)c(C)n1Cc1cccs1	CHX counter 57, Shiga toxin inh 83
CCN(CC)C(=S)SCC(=O)Nc1nc(=O)c2ccccc2s1	CHX counter 17.9
Cc1cc(NC(=O)c2ccc(Cl)cc2)ccc1NC(=O)c1ccccc1Cl	Pf growth 96h 3.7µM
Cc1ncoc1C(=O)Nc1ccccc1C(N)=O	Pf growth 96h inconclusive
COc1cccc(/C=N/Nc2snc(SC)c2C#N)c1O	CHX counter 72.3, Shiga toxin inh 69.4
CC(=O)c1ccc(OCc2cc(C(=O)N3CCC(c4ccncc4)CC3)no2)cc1	none
O=C(Nc1ccc(OCC(=O)N2CCOCC2)cc1)c1cncc(Br)c1	Pf growth 96h inconclusive
COc1nc(-c2ccc(C)cc2)ccc1-c1noc(-c2ccco2)n1	CHX counter 28, Shiga toxin inh 70
Cc1[nH]c2ccc(C(=O)N3CCCC3)cc2c1C	CHX counter 30
Cc1cccc(CCNC(=O)CC2C(=O)NCCN2CC2CCCCC2)n1 (stereo not given)	Pf growth 48h inconclusive, Pf growth 96h inconclusive
CCOc1ccc(N(CC(=O)NCc2ccco2)C(=O)CCC(=O)Nc2ccccn2)cc1	Pf growth 48h inconclusive
Cc1ccc(NC(=O)c2ccco2)c([N+](=O)[O-])c1	CHX counter 41, Shiga toxin inh 107, Pf growth 96h inconclusive (no result: NS1 function inh)
O=C(OCc1cc(=O)n2c(n1)sc1ccccc12)c1cccc(O)c1	CHX counter 23.3, Shiga toxin inh 49.0
CC(NC(=O)c1ccncc1)c1ccccc1 (stereo not given)	Pf growth 96h inconclusive (no result: Shiga toxin inh)
Cc1cc(-c2ccco2)n(CC(=O)NCc2ccccc2)n1	none (no result: Pf growth 48h)
COc1ccc(-n2c(C)cc(-c3cn4cccc(C)c4n3)c2C)cc1	Pf growth 48h inconclusive, Pf growth 96h inconclusive (no result: NS1 function inh)
CC(C)CC(=O)Nc1ncc([N+](=O)[O-])s1	CHX counter 41, Shiga toxin inh 84
COc1cccc(-c2nnc3n2N=C(c2ccc(OC)cc2OC)CS3)c1	none (no result: Pf growth 48h, NS1 function inh, SARS PLpro yeast, Pf growth 96h)
N#CCCCC#Cc1ccc2c(c1)COc1c3ccccc3nn1-2	none (no result: CHX counter, Shiga toxin inh, NS1 function inh)
OCCC1CN(Cc2cccc3c2OCO3)CCN1Cc1ccccc1 (stereo not given)	Pf growth 96h inconclusive
Cc1ccccc1C(=O)Nc1nnc(CC(=O)N/N=C/c2ccco2)s1	none
COc1ccc(OCc2cc(C(=O)N3CCC(c4ccccc4)CC3)no2)c(Cl)c1	CHX counter 78, Shiga toxin inh 106
O=S(=O)(c1ccccc1)n1ccc2cccnc21	none
CCCCOC(=O)c1ccc(OC(=O)c2cccnc2)cc1	CHX counter 23.5, Shiga toxin inh 33.4
CCN(CC)C(=O)C1CCCN(C(=O)CCn2nnnc2CN2CCOCC2)C1 (stereo not given)	none
Cc1ccc(C(=O)Nc2ccc(-c3csc(C)n3)cc2)cc1	CHX counter 34.9, Shiga toxin inh 117.7
COc1ccc(C)cc1NC(=O)CSc1ccc(-c2ccccn2)nn1	CHX counter 11, Pf growth 48h inconclusive, Pf growth 96h 9.3µM
CC(C)C[C@H](NC(=O)[C@@H](Cc1c[nH]c2ccccc12)NC(=O)[C@@H](Cc1ccc(O)cc1)NC(=O)[C@@H](CO)NC(=O)[C@@H](Cc1c[nH]c2ccccc12)NC(=O)C(Cc1cnc[nH]1)NC(=O)C1CCC(=O)N1)C(=O)N[C@@H](CCCN=C(N)N)C(=O)N1CCC[C@@H]1C(=O)NCC(N)=O (stereo not given in full)	Pf growth 96h inconclusive (no result: CHX counter, Shiga toxin inh, NS1 function inh, SARS PLpro yeast)
O=C(N1CCCC1)C12CC3CC(CC(C3)C1)C2	Pf growth 48h 11.7µM, SARS PLpro yeast inconclusive
CCN(Cc1ccc2c(c1)OCCO2)C(=O)CN1C(=O)NC2(CCCCC2)C1=O	Pf growth 48h inconclusive, Pf growth 96h inconclusive (no result: CHX counter, Shiga toxin inh, NS1 function inh)
c1ccc(-c2[nH]c(-c3ccccc3)[n+](CC3CO3)c2-c2ccccc2)cc1 (stereo not given)	CHX counter 50, Pf growth 48h inconclusive, Pf growth 96h 10µM
CSc1ccccc1OCc1cc(C(=O)N(C)Cc2ccc(C)o2)no1	CHX counter 54, Shiga toxin inh 79, Pf growth 96h inconclusive
